Assay results as given in PubChem BioAssay (Tox21).
Values joined by “and” are separate entries in the source; they are usually repeats but may differ in a detail not shown here. Identical values can stand only once. Records with an inconclusive call do not appear. A call without a number means that no potency is given here. Values without a mark were called inactive. Active and inactive are the calls of the source. The call rests on the fitted dose curve; in most records, active means well fitted cell-killing curve with a large enough effect in the repeat runs; inconclusive means weak or mixed curves, or effect the other way; inactive means flat fitted curve, though single readings scatter.

Tests used:
[1] = cAMP Responsive Elements (CRE) small molecule antagonists, cell-based qHTS assay: qHTS cell viability counter screen (AID 2060913); details: CRE-bla HEK293T viability, CellTiter-Glo luminescence, 5 h; series mostly up to 92.4 µM; further: nearly all actives have a fitted effect of over 40% in size
In short: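 Viability of NKH477-stimulated (0.25 uM final) CRE-bla HEK293T cells is measured by CellTiter-Glo luminescence following 3 hrs compound exposure at 37 C.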

[2] = cAMP Responsive Elements (CRE) small molecule agonists, cell-based qHTS assay: qHTS cell viability counter screen (AID 2060914); details: CRE-bla HEK293T viability, CellTiter-Glo luminescence, 5 h; series mostly up to 92.4 µM; further: nearly all actives have a fitted effect of over 50% in size
In short: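 Cytotoxicity was measured as ATP luminescence (CellTiter-Glo, 30 min at room temperature) in the same wells as the CRE-bla FRET read-out. HEK293T CRE-bla cells had 3 h compound exposure at 37C/5% CO2.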
Potency means the concentration at half of the fitted maximal effect.

| Structure (SMILES) | Potency [1] | Potency [2] | viability change, negative = cytotoxic [1] | activity change, negative = cytotoxicity [2] |
| --- | --- | --- | --- | --- |
| CCCCCCc1ccc(N)cc1 | inactive | inactive |  |  |
| N[C@H](Cc1c[nH]c2ccccc12)C(=O)O | inactive | inactive |  |  |
| C=Cc1c(C)c2cc3[nH]c(cc4nc(cc5nc(cc1[nH]2)C(C)=C5CCC(=O)O)C(CCC(=O)O)=C4C)c(C)c3C=C | inactive | inactive |  |  |
| O=[N+]([O-])c1ccc(CO)cc1 | inactive | inactive |  |  |
| C=C(C)CNCC | inactive | inactive |  |  |
| CCC[C@H](N[C@@H](C)C(=O)N1[C@H](C(=O)O)C[C@@H]2CCCC[C@@H]21)C(=O)OCC | inactive | inactive |  |  |
| O=C1N=C(O)CN1/N=C/c1ccc(-c2ccc([N+](=O)[O-])cc2)o1 | inactive | inactive |  |  |
| CC/C=C\C/C=C\C/C=C\CCCCCCCC(=O)OCC | inactive | inactive |  |  |
| Cc1nc2ccccn2c(=O)c1CCN1CCC(C(=O)c2ccc(F)cc2)CC1 | inactive | inactive |  |  |
| CCCC(=O)OC/C=C(\C)CCC=C(C)C | inactive | inactive |  |  |
| c1ccc(CN(Cc2ccccc2)Cc2ccccc2)cc1 | inactive | inactive |  |  |
| CC(COc1ccccc1)N(CCCl)Cc1ccccc1 (centres undefined) | inactive | inactive |  |  |
| CC(C)N=C=NC(C)C | inactive | inactive |  |  |
| CN1CCN(c2c(F)cc3c(=O)c(C(=O)O)cn4c3c2OCN4C)CC1 |  |  | 3.45% [at 18.9 µM] | 10.7% [at 18.9 µM] |
| CN=C(NC#N)NCCSCc1csc(N=C(N)N)n1 | inactive | inactive |  |  |
| O=C(Cl)c1cccc([N+](=O)[O-])c1 | inactive | inactive |  |  |
| NS(=O)(=O)O | inactive | inactive |  |  |
| CCN(CC)CCOc1ccc2c(c1)C(=O)c1cc(OCCN(CC)CC)ccc1-2 | inactive | inactive |  |  |
| CCn1c2ccccc2c2ccccc21 | inactive | inactive |  |  |
| Cc1ccccc1N1CCN(CCc2nnc3n2CCCC3)CC1 | inactive | inactive |  |  |
| CC(=O)C(C)O (centres undefined) | inactive | inactive |  |  |
| CC(=O)/C=C/C1C(C)=CCC(C)C1(C)C (centres undefined) | inactive | inactive |  |  |
| CCOC(=O)CC1(C)OCC(C)O1 (centres undefined) | inactive | inactive |  |  |
| CC(=O)CCC=C(C)C | inactive | inactive |  |  |
| O=C(O)Cc1ccc(-c2ccccc2)cc1 | inactive | inactive |  |  |
| OCCc1ccccc1 | inactive | inactive |  |  |

| Structure (SMILES) | Potency [1] | Potency [2] | viability change, negative = cytotoxic [1] | activity change, negative = cytotoxicity [2] |
| --- | --- | --- | --- | --- |
| C=C(C)OC(C)=O | inactive | inactive |  |  |
| CCN(CC)C(=O)Nc1ccc(OCC(O)CNC(C)(C)C)c(C(C)=O)c1 (centres undefined) | inactive | inactive |  |  |
| Cc1ccc(-c2ccccc2)cc1 | inactive | inactive |  |  |
| CCO[Si](CC)(OCC)OCC | inactive | inactive |  |  |
| CCn1cc(C(=O)O)c(=O)c2cc3c(cc21)OCO3 | inactive | inactive |  |  |
| COc1cc(C(=S)N2CCOCC2)cc(OC)c1OC | inactive | inactive |  |  |
| CC(C)=CCC/C(C)=C/CO | inactive | inactive |  |  |
| c1ccc2cc3ccccc3cc2c1 | inactive | inactive |  |  |
| CC[C@H](C)[C@H](N)C(=O)O | inactive | inactive |  |  |
| CCCCCCCCCCC=CC1CC(=O)OC1=O (centres undefined) | inactive | inactive |  |  |
| CCOc1ccccc1OCC1CNCCO1 (centres undefined) | inactive | inactive |  |  |
| Cc1ccccc1 | inactive | inactive |  |  |
| CCC/C=C/C=O | inactive | inactive |  |  |
| CCCCOCCOCCOCCOCCO | inactive | inactive |  |  |
| CC1(C)NC(=O)NC1=O | inactive | inactive |  |  |
| CC1=C2[C@@H]([C@H](C)CC[C@H]2/C=C(\C)C(=O)O)[C@H](O)C1 | inactive | inactive |  |  |
| CCCCC | inactive | inactive |  |  |
| CC(O)CNCC(C)O (centres undefined) | inactive | inactive |  |  |
| Cc1ccc(Br)cc1 | inactive | inactive |  |  |
| COC(=O)c1ccc(OC)cc1 | inactive | inactive |  |  |
| Cc1ccc(S(=O)(=O)N=C=O)cc1 | inactive | inactive |  |  |
| CCOC(=O)NCCOc1ccc(Oc2ccccc2)cc1 | inactive | inactive |  |  |
| CCC1NC(=O)c2cc(S(N)(=O)=O)c(Cl)cc2N1 (centres undefined) | inactive | inactive |  |  |
| CCCOC(C(=O)OC1CCN(C)CC1)(c1ccccc1)c1ccccc1 | inactive | inactive |  |  |
| O=C(OCCCCCCOC(=O)c1ccccc1)c1ccccc1 | inactive | inactive |  |  |
| CCCC(c1cc(C(C)(C)C)c(O)cc1C)c1cc(C(C)(C)C)c(O)cc1C | 24.6 µM (active) | 31 µM (active) |  |  |

| Structure (SMILES) | Potency [1] | Potency [2] | viability change, negative = cytotoxic [1] | activity change, negative = cytotoxicity [2] |
| --- | --- | --- | --- | --- |
| CCCCCCCCCCCCOCC1CO1 (centres undefined) | inactive | inactive |  |  |
| O=C(O)c1ccc2c(c1)C(=O)OC2=O | inactive | inactive |  |  |
| Cc1occc(=O)c1O | inactive | inactive |  |  |
| COc1cccc(OC)c1C(=O)N[C@@H]1C(=O)N2[C@@H]1SC(C)(C)[C@@H]2C(=O)O | inactive | inactive |  |  |
| CO[C@@]1(NC(=O)C(C(=O)O)c2ccc(O)cc2)C(=O)N2C(C(=O)O)=C(CSc3nnnn3C)CO[C@@H]21 (some centres undefined) | inactive | inactive |  |  |
| CN(C)[C@@H]1C(=O)C(C(N)=O)=C(O)[C@@]2(O)C(=O)C3=C(O)c4c(O)cccc4C[C@H]3C[C@@H]12 | inactive | inactive |  |  |
| CCCSSCCC | inactive | inactive |  |  |
| COC(OC)(C(=O)c1ccccc1)c1ccccc1 | inactive | inactive |  |  |
| O=C(O[C@@H](C(=O)O)[C@@H](OC(=O)c1ccccc1)C(=O)O)c1ccccc1 | inactive | inactive |  |  |
| NCCOCCOCCN | inactive | inactive |  |  |
| COc1cc(C=C2CCC/C(=C\c3ccc(O)c(OC)c3)C2=O)ccc1O | inactive | inactive |  |  |
| CCCCCCCCCCCCc1ccccc1O | 53.8 µM (active) and 32 µM (active) | 60.3 µM (active) and 54.5 µM (active) |  |  |
| OC/C(Br)=C(\Br)CO | inactive | inactive |  |  |
| Cc1ccccc1C(=O)Nc1ccc(C(=O)N2CCCC(O)c3cc(Cl)ccc32)c(C)c1 (centres undefined) | inactive | inactive |  |  |
| CCOc1ccccc1OCCN[C@H](C)Cc1ccc(OC)c(S(N)(=O)=O)c1 | inactive | inactive |  |  |
| c1ccc(Sc2ccccc2)cc1 | inactive | inactive |  |  |
| CC(C)c1ccc2ncccc2c1 | inactive | inactive |  |  |
| Clc1ccc2c(Cl)ccnc2c1 | inactive | inactive |  |  |
| CC1=C(O)C(=O)CO1 | inactive | inactive |  |  |
| Cc1ccc(Cl)c(OCC(O)CNC(C)(C)C)c1 (centres undefined) | inactive | inactive |  |  |
| Cc1onc(-c2ccccc2Cl)c1C(=O)N[C@@H]1C(=O)N2[C@@H]1SC(C)(C)[C@@H]2C(=O)O | inactive | inactive |  |  |
| CC1CCC(C(C)(C)O)CC1 (centres undefined) | inactive | inactive |  |  |
| N[C@H](C(=O)O)[C@@H](O)c1ccc(O)c(O)c1 | inactive | inactive |  |  |
| CC1=CC[C@H]2C[C@@H]1C2(C)C | inactive | inactive |  |  |
| CCCCCCCCCCCCCC(=O)OCC | inactive | inactive |  |  |
| CCN(CC)CCCC(C)Nc1ccnc2cc(Cl)ccc12 (centres undefined) |  |  | 4.94% [at 8.39 µM] and -2.8% [at 18.9 µM] | -0.2% [at 8.39 µM] and -0.0045% [at 18.9 µM] |

| Structure (SMILES) | Potency [1] | Potency [2] | viability change, negative = cytotoxic [1] | activity change, negative = cytotoxicity [2] |
| --- | --- | --- | --- | --- |
| CC[C@H]1OC(=O)[C@H](C)[C@@H](O[C@H]2C[C@@](C)(OC)[C@@H](O)[C@H](C)O2)[C@H](C)[C@@H](O[C@@H]2O[C@H](C)C[C@H](N(C)C)[C@H]2O)[C@](C)(O)C[C@@H](C)/C(=N\OCOCCOC)[C@H](C)[C@@H](O)[C@]1(C)O | inactive | 36 µM (active) |  |  |
| CCCCCCCCCCCCCCC[C@H](O)[C@@H](N)CO | inactive | inactive |  |  |
| CCOC(=O)c1c(C)n(C)c2ccc(O)cc12 | inactive | inactive |  |  |
| O=C(NCc1ncc(C(F)(F)F)cc1Cl)c1c(Cl)cccc1Cl | inactive | inactive |  |  |
| O=C(CCCl)NCc1ccccc1 | inactive | inactive |  |  |
| CN1C(CSCC(F)(F)F)Nc2cc(Cl)c(S(N)(=O)=O)cc2S1(=O)=O (centres undefined) | inactive | inactive |  |  |
| C/C=C/C(=O)C1=C(C)C=CCC1(C)C | inactive | inactive |  |  |
| Nc1ccc(Oc2ccc(Cl)cc2)cc1 | inactive | inactive |  |  |
| CCN(CC)CCNC(=O)c1c(C)[nH]c(/C=C2\C(=O)Nc3ccc(F)cc32)c1C | inactive | inactive |  |  |
| Fc1ccccc1-c1ccccc1 | inactive | inactive |  |  |
| CCCCCOC(=O)CCCC | inactive | inactive |  |  |
| CC(=O)OC/C=C/c1ccccc1 | inactive | inactive |  |  |
| OCc1cc(C(O)CNCCCCCCOCCCCc2ccccc2)ccc1O (centres undefined) | inactive | inactive |  |  |
| CCC(C)c1cc(C(C)(C)C)c(O)c(C(C)(C)C)c1 (centres undefined) | inactive | inactive |  |  |
| CC(=O)Oc1cc2c(s1)CCN(C(C(=O)C1CC1)c1ccccc1F)C2 (centres undefined) | inactive | inactive |  |  |
| O=S(O)CO | inactive | inactive |  |  |
| O=C(Cl)c1ccc(F)c(Cl)c1 | inactive | inactive |  |  |
| O=C(O)CCNC(=O)c1ccccc1 | inactive | inactive |  |  |
| CC(=O)CC(=O)OC(C)(C)C | inactive | inactive |  |  |
| NS(=O)(=O)c1cc2c(cc1Cl)NC(CSCc1ccccc1)=NS2(=O)=O | inactive | inactive |  |  |
| Cc1c(-c2cccnc2)c2ccccc2n1CCCCC(=O)O | inactive | inactive |  |  |
| CC(=O)N[C@@H](CO)C(=O)N[C@@H](CC(=O)O)C(=O)N[C@@H](CCCCN)C(=O)N1CCC[C@H]1C(=O)O | inactive | inactive |  |  |
| Cc1ccc(C(C)(C)C)c(O)c1 | inactive | inactive |  |  |
| O=C(CCBr)N1CCN(C(=O)CCBr)CC1 | inactive | inactive |  |  |
